Assay [1] is described as follows: A CellTox Green Cytotoxicity Assay to monitor cytotoxicity in HEK293 cells - 32 hour (AID 1224881). Further: nearly all actives have a fitted effect of over 40% in size. Further: potency means the concentration at half of the fitted maximal effect. The essentials:
(§1)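 Read-out: fluorescence of a cell-impermeant cyanine dye staining DNA of dead cells, proportional to cytotoxicity. HEK293, 600 cells/well with reagent, compound (23 nL DMSO) added after 5 h; reads at 0, 8, 16, 24, 32, 40 h.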

Assay [2] can be described thus: A CellTox Green Cytotoxicity Assay to monitor cytotoxicity in HepG2 cells - 0 hour (AID 1224882). Further: nearly all actives have a fitted effect of over 35% in size. Further: potency means the concentration at half of the fitted maximal effect. The method, boiled down: (§2)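 HepG2, 600 cells/well premixed w/ CellTox Green; 5 h settle, 37 C/5% CO2; pintool cpd add (DMSO); 37 C, 40 h; fluorescence read at 0, 8, 16, 24, 32, 40 h.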
A short description of assay [3]: A CellTox Green Cytotoxicity Assay to monitor cytotoxicity in HepG2 cells - 32 hour (AID 1224883). Further: nearly all actives have a fitted effect of over 50% in size. Further: potency means the concentration at half of the fitted maximal effect. The essentials: as §2
Assay [4] can be described thus: A CellTox Green Cytotoxicity Assay to monitor cytotoxicity in HEK293 cells - 8 hour (AID 1224884). Further: nearly all actives have a fitted effect of over 35% in size. Further: potency means the concentration at half of the fitted maximal effect. The method, boiled down:
as §1

The nature of assay [5]: qHTS RealTime-Glo MT Cell Viability Assay in HepG2 cells - 16 hour (AID 1224885). Further: nearly all actives have a fitted effect of over 50% in size. Further: potency means the concentration at half of the fitted maximal effect. The essentials: (§3)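 Viability was tracked continuously by NanoLuc luminescence from prosubstrate reduced by living HepG2 cells, at successive time points over 40 h of compound exposure. Cells with reagent were preincubated 5 h at 37 °C before compound addition.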
For orientation: qHTS replaces the single test concentration by a dilution series.

A short description of assay [6]: qHTS RealTime-Glo MT Cell Viability Assay in HEK293 cells - 8 hour (AID 1224887). Further: top concentration of the series differs between compounds; nearly all actives have a fitted effect of over 50% in size. The essentials: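 Luminescence readout at each listed time point; HEK293, 600 cells/well, RealTime-Glo MT reagent added with cells; compounds pinned (23 nL in DMSO) after 5 h at 37 C; continuous culture at 37 C.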
Assay [7] in a line: A CellTox Green Cytotoxicity Assay to monitor cytotoxicity in HEK293 cells - 16 hour (AID 1224888). Further: nearly all actives have a fitted effect of over 35% in size. Further: potency means the concentration at half of the fitted maximal effect. The essentials: as §1
Assay [8] in a line: qHTS RealTime-Glo MT Cell Viability Assay in HepG2 cells - 0 hour (AID 1224889). Further: nearly all actives have a fitted effect of over 50% in size. Further: potency means the concentration at half of the fitted maximal effect. The essentials: as §3
Assay [9] is described as follows: A CellTox Green Cytotoxicity Assay to monitor cytotoxicity in HepG2 cells - 8 hour (AID 1224890). Further: nearly all actives have a fitted effect of over 45% in size. Further: potency means the concentration at half of the fitted maximal effect. The essentials: as §2
Assay [10] in a line: qHTS assay to identify small molecule phospholipidosis (PLD) inducers (AID 1259344; active means well fitted curve in the direction sought with a large enough effect; an effect the other way counts as inactive or inconclusive; further: potency means the concentration at half of the fitted maximal effect). The method, boiled down: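 After 4 h attachment on collagen I, HepG2 cells were dosed with compound alongside LipidTOX Red, kept 24 h at 37 C, fixed, and imaged for lamellar phospholipid pits.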
Assay [11] can be described thus: qHTS assay to identify small molecule HDAC inhibitors (AID 1259364).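 Further: wild-type HCT-116 cells with endogenous class I/II HDAC activity; top concentration of the series differs between compounds; nearly all actives have a fitted effect of over 45% in size.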 The method, boiled down:
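HCT-116 (wild type), 1,500 cells/well, overnight; compound 2 hr 37C 5% CO2; HDAC-Glo I/II reagent 30 min RT; luminescence readout.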

Assay [12] can be described thus: qHTS assay to identify small molecule HDAC inhibitors - cell viability counter screen (AID 1259365). The essentials: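 Wild-type HCT-116 cells, 1,500/well, cultured overnight, then compound-treated 2 h at 37 C. Viability measured as ATP luminescence with CellTiter-Glo after 30 min at room temperature.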
Assay [13] in a line: qHTS assay to identify small molecule agonists of the sonic hedgehog signaling (Shh) pathway - cell viability counter screen (AID 1259366). Further: nearly all actives have a fitted effect of over 50% in size. Further: potency means the concentration at half of the fitted maximal effect. The essentials: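 NIH/3T3-derived Gli1-Luc reporter cells, 2,000 per well, received compound after 4 h and were treated about 23 h at 37C. Viability measured in the same wells by CellTiter-Fluor fluorescence after 1 h.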
Assay [14] can be described thus: qHTS assay to identify small molecule antagonists of the sonic hedgehog signaling (Shh) pathway - cell viability counter screen (AID 1259367). Further: nearly all actives have a fitted effect of over 55% in size. Further: potency means the concentration at half of the fitted maximal effect. The essentials:
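Conditioned medium drove Shh signaling in 3T3 Gli1-Luc cells exposed to compounds at 37C and 5% CO2. Viability was determined from CellTiter-Fluor fluorescence, with reagent incubated 1 hr after 23 hr of treatment.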

Assay [15] can be described thus: qHTS assay to identify small molecule agonists of the sonic hedgehog signaling (Shh) pathway (AID 1259368; calls by dose curve;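 further: NIH/3T3-derived 3T3Gli1-Luc cells carrying a stable Gli1-driven firefly luciferase reporter; series mostly up to about 92 µM; nearly all actives have a fitted effect of over 15% in size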). The essentials:
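Read-out: firefly luciferase luminescence from a Gli1 response element reporter stably integrated in NIH/3T3-derived 3T3Gli1-Luc cells, measured 30 min at room temperature after reagent addition. Compound exposure lasted 24 hr at 37 C, 5% CO2.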

A short description of assay [16]: qHTS assay to identify small molecule antagonists of the estrogen receptor alpha (ER-alpha) signaling pathway using the BG1 cell line in the presence of 0.1 nM 17-beta-estradiol - cell viability counter screen (AID 1259241). Further: nearly all actives have a fitted effect of over 40% in size. The essentials:
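VM7Luc4E2 cells (endogenous full-length ER-alpha, 4xERE-luciferase), cultured 5 days in charcoal-stripped serum, exposed to compounds with 0.1 nM 17beta-estradiol (final) for 22 hr at 37C. Viability read in same wells as live-cell protease fluorescence after 30 min.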

The nature of assay [17]: qHTS assay to identify small molecule antagonists of the androgen receptor (AR) signaling pathway using the MDA cell line in the presence of 0.5 nM R1881 - cell viability counter screen (AID 1259242). Further: nearly all actives have a fitted effect of over 45% in size. The essentials: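 Live-cell protease fluorescence, CellTiter-Fluor, 30 min at 37C. Cells: MDA-kb2, 3,000/well, preincubated 5 hr. Compounds plus 0.5 nM R1881 final, 16 hr, 37C, 0% CO2.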

In assay [18] the target is Estrogen receptor (Homo sapiens) (UniProt P03372). Kind of assay: qHTS assay to identify small molecule antagonists of the estrogen receptor alpha (ER-alpha) signaling pathway using the BG1 cell line in the presence of 0.1 nM 17-beta-estradiol (AID 1259244). Further: nearly all actives have a fitted effect of over 50% in size. The essentials: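 Luminescence after ONE-Glo (30 min, room temperature) measured ERE-luciferase activity in VM7Luc4E2 cells treated 22 h with compound and 0.1 nM final 17beta-estradiol as stimulator.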

The target in assay [19] is Androgen receptor (Homo sapiens) (UniProt P10275). The experiment in a line: qHTS assay to identify small molecule antagonists of the androgen receptor (AR) signaling pathway using the MDA cell line in the presence of 0.5 nM R1881 (AID 1259243). Further: nearly all actives have a fitted effect of over 50% in size. The method, boiled down: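 MDA-kb2, MMTV-luc (AR/GR elements); 3,000 cells/well; cpd + 0.5 nM R1881 final; 16 hr 37C, 0% CO2; ONE-Glo 30 min RT; luminescence.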

Assay [20] can be described thus: qHTS RealTime-Glo MT Cell Viability Assay in HEK293 cells - 24 hour (AID 1224886). Further: nearly all actives have a fitted effect of over 50% in size. Further: potency means the concentration at half of the fitted maximal effect. On activity change, negative = cytotoxicity: top concentration of the series differs between compounds. The essentials:
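Viability tracked continuously by luminescence as live cells reduce a prosubstrate for NanoLuc; HEK293 cells preincubated 5 h, compound-treated at 37 C, and read at 0, 8, 16, 24, 32 and 40 h.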

Unmarked numbers belong to inactive results. Inconclusive results are not listed. Active and inactive are the calls of the source. Unless noted, the call rests on the fitted dose curve; in most records, active means well fitted curve in the direction sought with a large enough effect in the repeat runs; inconclusive means weak or mixed curves; inactive means no such curve, though single readings can be large; an effect the other way counts as inactive or inconclusive.

The results in this text go back to PubChem BioAssay (Tox21).
On the % scale 0 is the no-effect control and ±100 the full control effect.

Chain of Estrogen receptor (Homo sapiens) (P03372 whole entry, looked up): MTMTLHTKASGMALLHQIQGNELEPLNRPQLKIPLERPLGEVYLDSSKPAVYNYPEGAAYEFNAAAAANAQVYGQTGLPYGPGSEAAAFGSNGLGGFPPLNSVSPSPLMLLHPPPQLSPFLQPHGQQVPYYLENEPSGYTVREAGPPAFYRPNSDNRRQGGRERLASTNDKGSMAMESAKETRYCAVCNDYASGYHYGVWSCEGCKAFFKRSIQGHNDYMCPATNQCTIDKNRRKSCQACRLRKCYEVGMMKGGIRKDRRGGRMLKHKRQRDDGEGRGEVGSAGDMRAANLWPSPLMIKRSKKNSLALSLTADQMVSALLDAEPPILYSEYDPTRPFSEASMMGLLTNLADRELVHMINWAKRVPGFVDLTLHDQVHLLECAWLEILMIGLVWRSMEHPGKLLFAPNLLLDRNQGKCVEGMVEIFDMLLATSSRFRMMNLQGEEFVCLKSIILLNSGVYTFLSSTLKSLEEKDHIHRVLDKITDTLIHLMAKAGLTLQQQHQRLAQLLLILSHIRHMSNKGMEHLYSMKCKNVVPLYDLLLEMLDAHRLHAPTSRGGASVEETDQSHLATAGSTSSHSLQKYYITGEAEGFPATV
Chain of Androgen receptor (Homo sapiens) (P10275 whole entry, looked up): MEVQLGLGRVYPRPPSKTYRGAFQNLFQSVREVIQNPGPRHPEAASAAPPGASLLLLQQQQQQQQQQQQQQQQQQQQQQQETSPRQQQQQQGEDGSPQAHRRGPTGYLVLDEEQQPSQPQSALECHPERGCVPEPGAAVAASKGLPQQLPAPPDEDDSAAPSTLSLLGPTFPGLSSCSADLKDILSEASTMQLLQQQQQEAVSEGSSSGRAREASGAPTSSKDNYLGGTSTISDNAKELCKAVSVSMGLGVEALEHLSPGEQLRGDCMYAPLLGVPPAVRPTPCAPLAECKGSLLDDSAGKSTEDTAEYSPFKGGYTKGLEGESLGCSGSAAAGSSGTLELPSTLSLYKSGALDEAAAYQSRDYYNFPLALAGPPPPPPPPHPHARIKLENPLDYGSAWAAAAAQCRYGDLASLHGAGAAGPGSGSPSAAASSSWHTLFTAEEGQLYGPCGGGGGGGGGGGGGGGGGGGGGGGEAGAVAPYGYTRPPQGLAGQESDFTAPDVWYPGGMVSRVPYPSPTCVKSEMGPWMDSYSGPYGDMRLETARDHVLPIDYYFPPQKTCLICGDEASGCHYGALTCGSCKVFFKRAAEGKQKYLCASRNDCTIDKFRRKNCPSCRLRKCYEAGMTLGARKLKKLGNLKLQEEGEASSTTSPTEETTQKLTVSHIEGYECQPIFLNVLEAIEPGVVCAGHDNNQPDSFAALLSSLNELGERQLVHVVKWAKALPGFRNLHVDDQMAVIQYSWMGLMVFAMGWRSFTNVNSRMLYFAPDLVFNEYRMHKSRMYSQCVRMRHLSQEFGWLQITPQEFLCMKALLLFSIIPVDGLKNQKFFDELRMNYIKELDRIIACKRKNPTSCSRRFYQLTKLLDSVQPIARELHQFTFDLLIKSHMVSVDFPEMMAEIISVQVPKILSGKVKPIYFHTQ

Take `Cc1cc(=O)c2c(O)c3c(O)cc(=O)c4c3c3c(cc(O)c1c23)C(C)(C)C=4O`: the Potency in [1] was 5.22 µM (active); in [2] it was 4.65 µM (active); in assay [3], 4.14 µM (active); in [4], 7.37 µM (active); in [7], 7.37 µM (active); in assay [9] it was 4.65 µM (active). Further, in assay [5], the activity change, negative = cytotoxic is -19% [at 15.8 µM]. For the same molecule, the activity change, negative = cytotoxicity in assay [6] was 3.53% [at 15.8 µM]; in assay [8], -2.14% [at 15.8 µM]; in assay [12] it was 2.88% [at 19 µM]. Also, in [10], the Potency entry was “inactive”. In assay [11], the activity change, negative = inhibition was 3.66% [at 19 µM]. Moreover, the viability change, negative = cytotoxic in assay [13] was 17.6% [at 19 µM]; in [14], -14.6% [at 19 µM]. Further, the activity change in assay [15] is -5.72% [at 18.9 µM, stronger effect = higher value].

Regarding `COC(=O)C1=C(C)NC(C)=C(C(=O)O[C@@H]2CCCN(Cc3ccccc3)C2)[C@@H]1c1cccc([N+](=O)[O-])c1`, the Potency entry in [1], in assay [2], in assay [3], in assay [4], in assay [6] and in [7] was “inactive” in each case. For the same molecule, the Potency result in assay [9], in assay [16], in assay [17], in assay [18], in assay [10] and in [11] was “inactive” each time. Moreover, the Potency entry in assay [12] and in assay [15] was “inactive” in each case. In assay [8], the Potency is 5.35 µM (active).

As for `CC(=O)N/N=C/c1ccc([N+](=O)[O-])o1`, the Potency result in assay [1], in assay [2], in [3], in assay [4], in assay [5] and in [6] was “inactive” each time. Moreover, the Potency entry in assay [7], in assay [8], in assay [9], in assay [16], in assay [17] and in assay [18] was “inactive” each time. Also, the Potency entry in assay [10], in assay [11], in [12], in assay [14] and in [15] was “inactive” each time.

Regarding `O=C1Cc2cc(Cl)ccc2N1`, the Potency result in [1], in assay [2], in assay [3], in [4], in assay [5] and in assay [7] was “inactive” in each case. Moreover, the Potency entry in assay [8], in assay [17], in [19], in [11], in assay [12] and in [13] was “inactive” each time. Further, the Potency result in [14] and in assay [15] was “inactive” in each case.

Turning to `C[C@@H]1CN(CCCn2c3ccccc3c3ccccc32)C[C@H](C)N1`, the Potency in assay [1] is 23.9 µM (active); in assay [3], 23.9 µM (active); in assay [4] it was 23.9 µM (active); in [5], 23.9 µM (active); in assay [20], 23.9 µM (active); in assay [7] it was 21.3 µM (active). Further, the values for the Potency in [10], in [13] and in [14] were 10 µM (active), 33.5 µM (active) and 33.5 µM (active), respectively. The Potency entry in [2], in [16], in assay [11], in assay [12] and in [15] was “inactive” in each case.

As for `C/C=C\C/C=C/CCCCCCCCOC(C)=O`, the Potency entry in [1], in assay [2], in [3], in assay [4], in [5] and in [20] was “inactive” in each case. Further, the Potency result in assay [9], in assay [16], in assay [18], in [11], in [12] and in assay [13] was “inactive” throughout. The Potency entry in [14] and in assay [15] was “inactive” in each case.

Take `CC(CO)CO`: the Potency entry in assay [1], in assay [2], in assay [3], in assay [4], in assay [5] and in assay [6] was “inactive” each time. Moreover, the Potency result in [7], in assay [8], in assay [9], in [17], in [18] and in assay [11] was “inactive” throughout. For the same molecule, the Potency entry in assay [12], in [13], in [14] and in assay [15] was “inactive” each time.

In the case of `Brc1cc(Br)c(Oc2cc(Br)c(Br)cc2Br)cc1Br`, the Potency result in [1], in [2], in assay [3], in [4], in assay [5] and in [6] was “inactive” each time. Further, the Potency entry in assay [7], in assay [8], in assay [9], in assay [16], in [17] and in assay [11] was “inactive” in each case. Besides, the Potency entry in [12], in assay [13], in assay [14] and in [15] was “inactive” in each case.
